Reference: ChEMBL document CHEMBL1961873, “Compounds: GSK PKIS; Assays: Nanosyn kinase panel” (2012)

What was measured:
[1] = target: Serine/threonine-protein kinase MRCK alpha (Homo sapiens) (UniProt Q5VT25); details: at 0.1 µM
[2] = target: Serine/threonine-protein kinase MRCK alpha (Homo sapiens) (UniProt Q5VT25); details: at 1 µM
[3] = target: Serine/threonine-protein kinase MRCK beta (Homo sapiens) (UniProt Q9Y5S2); details: at 0.1 µM
[4] = target: Serine/threonine-protein kinase MRCK beta (Homo sapiens) (UniProt Q9Y5S2); details: at 1 µM
[5] = target: Ribosomal protein S6 kinase alpha-5 (Homo sapiens) (UniProt O75582); details: at 0.1 µM
[6] = target: Ribosomal protein S6 kinase alpha-5 (Homo sapiens) (UniProt O75582); details: at 1 µM
[7] = target: Ribosomal protein S6 kinase alpha-4 (Homo sapiens) (UniProt O75676); details: at 0.1 µM
[8] = target: Ribosomal protein S6 kinase alpha-4 (Homo sapiens) (UniProt O75676); details: at 1 µM
[9] = target: Ribosomal protein S6 kinase beta-1 (Homo sapiens) (UniProt P23443); details: at 0.1 µM
[10] = target: Ribosomal protein S6 kinase beta-1 (Homo sapiens) (UniProt P23443); details: at 1 µM

Chain of Ribosomal protein S6 kinase beta-1 (Homo sapiens) (P23443 whole entry, looked up): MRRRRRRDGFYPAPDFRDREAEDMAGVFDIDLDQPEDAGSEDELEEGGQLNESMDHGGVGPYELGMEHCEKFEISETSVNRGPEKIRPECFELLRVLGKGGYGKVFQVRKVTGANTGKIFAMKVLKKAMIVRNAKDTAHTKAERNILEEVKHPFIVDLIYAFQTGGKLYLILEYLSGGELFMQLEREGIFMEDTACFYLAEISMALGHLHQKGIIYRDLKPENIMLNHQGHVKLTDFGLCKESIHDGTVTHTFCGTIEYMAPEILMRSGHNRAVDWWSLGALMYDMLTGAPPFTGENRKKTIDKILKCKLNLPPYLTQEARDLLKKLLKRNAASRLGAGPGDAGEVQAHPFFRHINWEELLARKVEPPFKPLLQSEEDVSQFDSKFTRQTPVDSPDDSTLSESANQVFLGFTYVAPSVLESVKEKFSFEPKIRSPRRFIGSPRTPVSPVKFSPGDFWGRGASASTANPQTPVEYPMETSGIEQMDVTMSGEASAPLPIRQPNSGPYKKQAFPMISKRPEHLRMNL
Chain of Serine/threonine-protein kinase MRCK beta (Homo sapiens) (Q9Y5S2 whole entry): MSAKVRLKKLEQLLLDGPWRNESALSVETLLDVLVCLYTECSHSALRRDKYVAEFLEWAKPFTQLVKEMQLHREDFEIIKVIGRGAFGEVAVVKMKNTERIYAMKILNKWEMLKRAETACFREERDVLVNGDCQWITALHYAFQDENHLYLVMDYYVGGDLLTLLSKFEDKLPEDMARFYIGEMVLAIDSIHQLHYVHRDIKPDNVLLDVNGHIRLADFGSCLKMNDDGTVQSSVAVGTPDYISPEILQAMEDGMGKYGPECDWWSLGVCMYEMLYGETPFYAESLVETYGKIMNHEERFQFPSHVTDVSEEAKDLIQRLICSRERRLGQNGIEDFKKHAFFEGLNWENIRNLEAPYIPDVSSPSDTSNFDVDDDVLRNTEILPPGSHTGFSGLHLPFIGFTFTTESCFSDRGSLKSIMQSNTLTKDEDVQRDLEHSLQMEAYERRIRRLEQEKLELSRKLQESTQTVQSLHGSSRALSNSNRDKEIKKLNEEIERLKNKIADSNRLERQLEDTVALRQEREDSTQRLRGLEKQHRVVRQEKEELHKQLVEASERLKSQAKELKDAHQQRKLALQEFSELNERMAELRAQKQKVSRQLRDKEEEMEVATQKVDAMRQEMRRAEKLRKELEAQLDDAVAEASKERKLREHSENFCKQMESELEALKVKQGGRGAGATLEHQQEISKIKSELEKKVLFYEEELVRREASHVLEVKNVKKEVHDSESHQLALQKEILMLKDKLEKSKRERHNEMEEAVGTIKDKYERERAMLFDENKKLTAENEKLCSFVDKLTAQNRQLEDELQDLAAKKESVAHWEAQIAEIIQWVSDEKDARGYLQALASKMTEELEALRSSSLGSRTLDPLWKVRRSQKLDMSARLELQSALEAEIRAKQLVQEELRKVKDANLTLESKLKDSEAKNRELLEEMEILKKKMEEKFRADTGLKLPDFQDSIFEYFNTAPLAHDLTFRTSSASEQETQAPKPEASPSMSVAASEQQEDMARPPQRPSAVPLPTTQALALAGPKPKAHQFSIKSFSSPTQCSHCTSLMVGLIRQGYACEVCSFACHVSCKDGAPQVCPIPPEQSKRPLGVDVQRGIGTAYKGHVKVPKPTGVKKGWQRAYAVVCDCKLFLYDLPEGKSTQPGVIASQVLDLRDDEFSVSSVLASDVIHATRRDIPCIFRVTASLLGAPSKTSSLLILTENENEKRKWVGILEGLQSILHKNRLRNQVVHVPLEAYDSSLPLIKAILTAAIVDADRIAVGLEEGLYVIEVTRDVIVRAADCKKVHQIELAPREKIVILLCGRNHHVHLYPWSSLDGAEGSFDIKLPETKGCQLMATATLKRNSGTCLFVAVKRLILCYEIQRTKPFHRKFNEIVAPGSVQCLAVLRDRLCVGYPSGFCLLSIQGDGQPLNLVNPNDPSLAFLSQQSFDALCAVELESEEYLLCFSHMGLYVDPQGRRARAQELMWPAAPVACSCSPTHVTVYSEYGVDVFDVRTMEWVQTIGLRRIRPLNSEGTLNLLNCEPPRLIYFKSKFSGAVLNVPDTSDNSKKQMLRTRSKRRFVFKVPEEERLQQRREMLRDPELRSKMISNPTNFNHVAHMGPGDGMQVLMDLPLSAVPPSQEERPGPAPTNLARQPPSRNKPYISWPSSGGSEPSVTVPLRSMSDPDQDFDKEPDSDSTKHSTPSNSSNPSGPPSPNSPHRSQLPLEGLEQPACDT
Chain of Ribosomal protein S6 kinase alpha-4 (Homo sapiens) (O75676 whole entry, looked up): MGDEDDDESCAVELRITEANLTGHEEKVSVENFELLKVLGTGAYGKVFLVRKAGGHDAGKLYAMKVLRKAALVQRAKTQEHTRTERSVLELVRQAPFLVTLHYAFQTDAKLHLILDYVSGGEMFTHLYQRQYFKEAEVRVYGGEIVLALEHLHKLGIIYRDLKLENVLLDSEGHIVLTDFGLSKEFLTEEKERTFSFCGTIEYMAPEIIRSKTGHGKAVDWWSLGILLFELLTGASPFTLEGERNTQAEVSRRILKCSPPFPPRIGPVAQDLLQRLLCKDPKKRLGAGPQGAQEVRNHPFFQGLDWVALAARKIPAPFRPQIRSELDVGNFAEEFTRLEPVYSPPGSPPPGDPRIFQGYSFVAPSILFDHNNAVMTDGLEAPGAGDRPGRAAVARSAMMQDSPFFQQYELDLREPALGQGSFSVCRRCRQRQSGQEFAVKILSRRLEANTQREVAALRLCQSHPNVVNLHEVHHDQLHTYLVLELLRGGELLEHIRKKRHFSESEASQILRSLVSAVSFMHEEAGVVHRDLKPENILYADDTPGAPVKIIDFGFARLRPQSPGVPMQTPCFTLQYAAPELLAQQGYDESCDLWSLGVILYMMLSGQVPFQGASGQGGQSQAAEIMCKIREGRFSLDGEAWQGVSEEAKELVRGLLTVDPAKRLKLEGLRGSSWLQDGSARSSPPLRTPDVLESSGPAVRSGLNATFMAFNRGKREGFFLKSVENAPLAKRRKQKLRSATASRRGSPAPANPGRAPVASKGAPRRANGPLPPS
Chain of Ribosomal protein S6 kinase alpha-5 (Homo sapiens) (O75582 whole entry, looked up): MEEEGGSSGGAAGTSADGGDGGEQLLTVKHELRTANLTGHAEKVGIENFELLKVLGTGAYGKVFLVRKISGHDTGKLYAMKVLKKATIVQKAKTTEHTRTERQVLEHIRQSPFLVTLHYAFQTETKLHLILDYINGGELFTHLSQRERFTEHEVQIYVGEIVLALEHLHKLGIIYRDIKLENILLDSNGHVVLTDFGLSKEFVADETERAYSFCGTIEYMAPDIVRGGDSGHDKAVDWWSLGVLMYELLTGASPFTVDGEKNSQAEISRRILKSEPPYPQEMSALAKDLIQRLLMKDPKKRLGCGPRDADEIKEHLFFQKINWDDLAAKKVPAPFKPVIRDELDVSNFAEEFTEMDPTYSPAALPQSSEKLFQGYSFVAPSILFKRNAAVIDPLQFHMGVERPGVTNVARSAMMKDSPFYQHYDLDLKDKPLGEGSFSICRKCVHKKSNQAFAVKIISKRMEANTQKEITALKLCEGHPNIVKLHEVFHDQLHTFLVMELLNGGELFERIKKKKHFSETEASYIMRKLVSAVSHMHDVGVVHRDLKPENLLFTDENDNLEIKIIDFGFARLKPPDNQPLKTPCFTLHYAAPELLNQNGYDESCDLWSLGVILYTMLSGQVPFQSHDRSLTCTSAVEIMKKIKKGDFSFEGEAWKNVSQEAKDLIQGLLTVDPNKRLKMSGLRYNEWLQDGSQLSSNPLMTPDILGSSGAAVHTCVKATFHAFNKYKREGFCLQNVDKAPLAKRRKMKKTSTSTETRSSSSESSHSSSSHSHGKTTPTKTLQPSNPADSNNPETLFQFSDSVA

Compound | inhibition [1] | inhibition [2] | inhibition [3] | inhibition [4] | inhibition [5] | inhibition [6] | inhibition [7] | inhibition [8] | inhibition [9] | inhibition [10]
Cc1nnc(-c2ccc(C)c(-c3ccc(C(=O)Nc4cccc(C#N)c4)cc3)c2)o1 | 0.21% | 2.76% | -0.92% | -0.91% | 1.21% | 1.62% | 0.19% | 2.28% | 1.45% | 1.91%
COc1cc2c(cc1Nc1nc(N3CCc4ccccc43)c3cc[nH]c3n1)N(C(=O)CN(C)C)CC2 | 1% | -1.14% | 0.86% | 1.27% | 4.25% | 4.71% | 0.65% | 1.75% | 1.59% | 0.46%
CCc1cccc(NC(=O)Nc2ccc(Oc3ccc4nc(NC(=O)OC)[nH]c4c3)cc2)c1 | 1.75% | 2.04% | 0.03% | 0.65% | -4.58% | -1.65% | 1.22% | 1.3% | 4.31% | 5.19%
Fc1cccc(COc2ccc(Nc3ncnc4cc(-c5ccc[nH]5)sc34)cc2Cl)c1 | -0.43% | -1.14% | 0.61% | 0.75% | 0.34% | 0.11% | 3.11% | 4.08% | 0.99% | 1.05%
COc1ccc(-c2ccncc2)cc1C(N)=O | 3.16% | 6.38% | -0.49% | 2.83% | 9.33% | 10.5% | 2.85% | 5.28% | 1.79% | 4.79%
CN(C)c1cc2c(Nc3ccc4nc(Cc5ccccc5)[nH]c4c3)ncnc2cn1 | -0.16% | 1.32% | 0.33% | 0.93% | 4.14% | 4.53% | 1.93% | 2.96% | 2.15% | 4.96%
Cn1cc(C=C2C(=O)Nc3cccnc32)c2ccccc21 | 0.96% | 0.55% | 1.17% | 0.99% | 2.12% | 3.29% | 2.56% | 10.1% | 1.61% | 3.78%
CS(=O)(=O)Nc1ccc(N/C=C2\C(=O)Nc3ccccc32)cc1 | -2.44% | -0.5% | 0.24% | -0.45% | -1.26% | -0.97% | -0.53% | 7.44% | -0.58% | 3.4%
Cc1cccc(-c2n[nH]cc2-c2ccc3ncccc3n2)n1 | 0.34% | 0.69% | 0.87% | 1.36% | 0.79% | 0.35% | 1.84% | 0.64% | 0.55% | -0.68%
Cc1ccc(NC(=O)c2ccnc(N3CCCC3)c2)cc1-c1ccc(C(=O)NCC2CC2)cc1 | 1.01% | -0.76% | 1.8% | 2.5% | 2.8% | 2.72% | 3.43% | 8.63% | 1.53% | 2.76%
O=C(Nc1n[nH]c2nc(-c3ccco3)c(Br)cc12)C1CC1 | 0.4% | -0.6% | 1.27% | 0.57% | 3.55% | 1.89% | 0.7% | 2.64% | 1.19% | 2.07%
COc1cc2ncn(-c3cc(OCc4ccccc4C(F)(F)F)c(C(N)=O)s3)c2cc1OC | -5.9% | -3.27% | -0.23% | -0.14% | 1.71% | 1.02% | 2.52% | 5.14% | 1.44% | 3.22%
COc1ccc(-c2nn3ncccc3c2-c2ccnc(Nc3ccc(Cl)c(C(F)(F)F)c3)n2)cc1 | -0.16% | 3.43% | -1.37% | 0.06% | 1.49% | 1.69% | 0.22% | 2.02% | 0.17% | 2.22%
CCCN1CCC=C(c2ccc(Nc3nc(Nc4ccccc4C(N)=O)c4cc[nH]c4n3)c(C)c2)C1 | 5.2% | 9.75% | 0.66% | 4.44% | 4.46% | 6.4% | 1.37% | 5.28% | 0.98% | 6.39%
Fc1cccc(COc2ccc(Nc3ncnc4sc(-c5cccs5)cc34)cc2Cl)c1 | 1.75% | 2.49% | 1.14% | 1.28% | -5.35% | -7.37% | 1.59% | 1.29% | -0.02% | 0.68%
COc1cc2ncn(-c3cc(OCc4ccccc4Cl)c(C(N)=O)s3)c2cc1OC | -0.28% | 2.18% | 0.86% | 1.67% | -5.34% | -5.25% | 0.79% | 3.02% | 0.47% | 0.64%
COc1cc2ncn(-c3cc(O[C@@H](C)c4ccccc4Cl)c(C(N)=O)s3)c2cc1OC | 1.42% | 0.91% | 0.43% | 3.35% | 11.4% | 11.6% | 4.79% | 5.46% | 0.94% | 2.16%

Compound | inhibition [1] | inhibition [2] | inhibition [3] | inhibition [4] | inhibition [5] | inhibition [6] | inhibition [7] | inhibition [8] | inhibition [9] | inhibition [10]
COc1cc(C)c(NC(=O)CN(C)C)cc1Nc1nc(Nc2cccc(F)c2C(N)=O)c2cc[nH]c2n1 | -0.22% | 2.53% | -0.26% | 1.65% | 1.58% | 0.97% | -0.16% | 2.07% | 2.03% | 3.01%
Nc1nc(-c2ccccn2)c(-c2ccc3ncccc3n2)s1 | 0.29% | -0.21% | -1.45% | 0.91% | 2.65% | 4.51% | 1.3% | 3.24% | 0.7% | 1.17%
CN1CCC(C(=O)Nc2n[nH]c3nnc(-c4ccccc4)cc23)CC1 | 0.2% | 2.63% | -0.23% | 0.78% | -1.68% | -1.22% | 2.89% | 4.31% | 1.63% | 2.47%
CS(=O)(=O)CCNCc1ccc(-c2ccc3ncnc(Nc4ccc(OCc5ccccc5)c(Cl)c4)c3c2)o1 | -0.63% | -1.47% | 0.86% | 0.8% | -7.35% | -6.84% | 0.04% | 1.73% | 0.22% | 2.03%
CS(=O)(=O)CCNCc1nc(-c2ccc3ncnc(Nc4ccc(F)c(Cl)c4)c3c2)cs1 | 1.82% | 3.22% | -0.31% | -0.48% | 1.46% | 6.15% | 1.32% | 1.96% | -0.63% | 1.77%
CNC(=O)c1cncc(/C=C/c2c(Cl)cccc2Cl)c1 | 4.22% | 1.78% | 0.12% | 0.52% | 0.58% | 1.1% | 2.15% | 3.75% | 1.85% | 2.12%
CS(=O)(=O)CCN(CC#N)Cc1ccc(-c2ccc3ncnc(Nc4ccc(OCc5cccc(F)c5)c(Cl)c4)c3c2)o1 | -0.15% | -1.53% | -0.05% | -0.09% | 0.54% | -1.33% | 1.06% | 1.76% | 0.1% | 0.27%
O=C1NC(=O)C(c2cccc(Cl)c2)=C1Nc1ccc(O)c(Cl)c1 | 0.28% | 3.73% | 1.27% | 2.02% | 0.69% | 2.04% | 0.07% | 3.61% | 0.45% | 0.8%
O=C1NC(=O)C(c2ccccc2Cl)=C1Nc1cccc(O)c1 | 0.28% | -0.35% | 1.4% | 3.99% | 2.66% | 5.41% | 1.39% | 3.42% | 1.47% | 0.61%
CCN1CCC(CC(=O)Nc2n[nH]c3nc(-c4cccs4)c(Br)cc23)CC1 | -1% | -0.59% | 0.24% | 0.47% | -2.28% | 0.61% | -2.08% | -1.67% | -1.91% | 0.59%
O=C1Nc2ccc(C(=O)c3ccco3)cc2C1=Cc1cc(Cl)c(O)c(Cl)c1 | -0.25% | 1.33% | -0.3% | 1.6% | 2.41% | 5.05% | 0.41% | 4.81% | 0.47% | 3.14%
NC(=O)c1ccc(-c2nc(-c3ccccn3)c(-c3ccc4c(c3)OCO4)[nH]2)cc1 | 0.14% | 2.49% | 1.08% | 0.59% | 1.5% | 1.56% | 2.14% | 4.23% | 1.26% | 2.46%
NS(=O)(=O)c1ccc(N/N=C2\C(=O)Nc3ccc(C(=O)NCCc4c[nH]cn4)cc32)cc1 | -0.15% | 2.43% | 1.24% | 2.13% | 4.49% | 5.44% | 4.34% | 18.7% | 2.49% | 8.75%
CCn1c(-c2nonc2N)nc2cncc(C(=O)N3CCNCC3)c21 | 5.33% | 7.84% | 0.36% | 3.02% | 5.57% | 7.4% | 3.28% | 4.71% | 2.87% | 4.44%
O=C1NC(=O)C(N2CCc3ccccc32)=C1c1ccc(Cl)cc1 | 0.19% | 0.98% | 0.69% | 1.86% | 9.94% | 7.93% | 1.73% | 4.02% | 1.81% | 1.76%
CCn1c(-c2nonc2N)nc2c(N3CCCC3)nccc21 | -0.27% | 5.42% | -0.1% | 2.55% | -0.19% | 11.2% | -0.68% | 3.67% | -0.49% | 8.23%
